Shown is part of a subset that was picked to be rich in hits.
RMI-FANCM inh: disruptors of RMI1/RMI2 association with MM2 peptide – biochemical, fluorescence polarization, human, primary screen | RMI core complex (RMI1/RMI2) binding to FANCM MM2 peptide, human | AID 1159607, 2016 | 70,000 tested, 0.58% active | RMI core complex with F-MM2 peptide; hits give low values | FP signal (polarization) at 33 µM; in the data active = FP signal below about 40
* marks the source's active call; other numbers are inactive results.

SMILES | RMI-FANCM inh
COc1cccc(OCC(=O)Nc2ccc3c(c2)OCC(C)(C)C(=O)N3C)c1 | 66
Cn1cnnc1SCC(=O)Nc1nccs1 | 57
CSc1nc(NC(C)C)c2cnn(CCNC(=O)c3ccc(-c4ccccc4)cc3)c2n1 | 54
Cc1ccc(NC(=O)Nc2c3ccccc3nc(=O)n2CC2CCCO2)cc1 (stereo not given) | 54
COc1ccc(-n2nnc(C(=O)OCc3nc(-c4ccc(OC)cc4OC)oc3C)c2C)cc1 | 75
O=C1CC(c2ccccc2)CC(=O)N1c1ccccc1 | 56
S=c1nccc(-c2ccc(-c3cccs3)s2)[nH]1 | 33*
CC(C)(C)c1cc(N2CCN(C3CCCC3)CC2)n2ncc(-c3ccccc3)c2n1 | 60
CCC(=O)Nc1ccc(SC)nn1 | 58
C=Cc1c(C)c2cc3[nH]c(cc4nc(cc5nc(cc1[nH]2)C(C)=C5CCC(=O)O)C(CCC(=O)O)=C4C)c(C)c3C=C | 40
CCn1nc(C)cc1-c1nnc(SCC(=O)c2ccccc2)n1CCCOC | 54
O=S(=O)(c1ccc(F)cc1)N1CCN(c2ccc(-c3ccco3)nn2)CC1 | 72
CSc1nnc(Sc2ncc([N+](=O)[O-])s2)s1 | 2*
Oc1cc(O)c2c(c1)O[C@H](c1cc(O)c(O)c(O)c1)[C@H](O)[C@H]2c1c(O)cc(O)c2c1O[C@H](c1cc(O)c(O)c(O)c1)[C@H](O)[C@H]2c1c(O)cc(O)c2c1O[C@H](c1cc(O)c(O)c(O)c1)[C@H](O)C2 | -7*
Cc1cc2ccccc2n1CCNC(=O)Nc1c[nH]c2ccccc12 | 55
CC(C)CNC(=O)NNC(=O)c1cccn(Cc2cccc(F)c2)c1=O | 63
Cc1nc(-n2nc(-c3cccs3)cc2NC(=O)c2cc3ccccc3o2)[nH]c(=O)c1C | 64
S=c1[nH]nc2ccccn12 | 56
O=C(Nc1csc(-c2ccc(Oc3ccc(-c4nc(NC(=O)c5cc(Cl)sc5Cl)cs4)cc3)cc2)n1)c1cc(Cl)sc1Cl | 65
Cc1nc(-c2ccccn2)n[nH]1 | 63
O=C(CSc1nccc(-c2cccs2)n1)c1cc(-c2ccc(Cl)c(Cl)c2)no1 | 12*
COc1ccc(-c2c3c(nc4sc(C(=O)c5ccc(Cl)c(Cl)c5)c(N)c24)CC(C)(C)CC3=O)cc1 | 99
COc1ccc2nc(-c3ccc(OC)c(NC(=O)c4ccccc4C)c3)cn2n1 | 73
O=C(NCCn1ncc2c(N3CCOCC3)ncnc21)c1cc(-c2ccccc2)on1 | 65
O=C(Cc1ccc([N+](=O)[O-])cc1)N/N=C\c1cn(-c2ccccc2)nc1-c1ccccc1 | 53
SMILES | RMI-FANCM inh
CCn1c(Cc2nnc(SCC(=O)c3ccccc3)n2CC)nnc1SCC(=O)c1ccccc1 | 58
COC(=O)c1ccc2nc(NC(=O)c3cc(-c4cccs4)nc4ccccc34)sc2c1 | 85
COc1cc(C(=O)Nc2ccccc2N2CCCCC2)cc(OC)c1OC | 58
Cc1nc(-c2ccccc2)sc1C(=O)Nc1ccc(-c2cn3c(n2)SCC3)cc1 | 66
CCOc1ccc(-n2ccnc(SCC(=O)Nc3ccc(F)cc3F)c2=O)cc1 | 72
COC(=O)c1sccc1N/C=C(\C#N)C(=O)c1cccc(CSc2ccc(Cl)cc2)c1 | 7*
Cn1cc(OCc2ccc(F)cc2)c(=O)cc1C(=O)NC1CCCCCC1 | 63
O=C1Cc2ccccc2C1=C1Cc2ccccc2C1 | 51
CCCCCCn1c(O)c(C=Nc2cccc(C(=O)OCC)c2)sc1=S | 83
COCCNC(=O)Cc1cn(Cc2ccc(F)cc2)c2ccccc12 | 65
COC(=O)c1ccc(N/C=C(/C#N)C(=O)NCc2ccco2)cc1 | 64
CC(=O)Nc1ccc(S(=O)(=O)NCC(c2ccc3c(c2)CCN3C)N2CCCCC2)cc1 (stereo not given) | 60
Cc1sc(N=Cc2ccco2)c(C#N)c1C | -16*
C[C@]12CCC3c4ccc(O)cc4CCC3C1CCC2=O (stereo not given in full) | 65
Fc1cccc2sc(Nc3nc4c(F)cccc4s3)nc12 | 70
COc1ccc(Oc2ccc([N+](=O)[O-])c3nonc23)cc1 | 4*
CC(O)=c1c(=O)nc2ccc(Cl)c3c2=c1c1ccccc1c3=O | -21*
COc1cccc(N2CCc3c(C)c(C#N)c4nc5ccccc5n4c32)c1 | 14*
O=C(c1ccc(Br)o1)N1CCOCC1 | 64
COc1ccc(Cc2nnc(NC(=O)c3cccc(OC)c3)o2)cc1 | 64
